Screening data from PubChem.
In the library only some 0.35% were active in any assay of this set; here they are far more common.
Anesthetic bind: qHTS Assay for Identification of Novel General Anesthetics | Ferritin light chain (Equus caballus), P02791 | apoferritin/1-aminoanthracene competitive binding, fluorescence | Potency, µM (titrated, usually from 77.5 µM), hits mostly inhibitors | actives 0.074% (n = 350,000) | AID 485281, 2010; note: nearly all actives have a fitted effect of over 20% in size
Target sequence (P02791 2-175 limits assumed): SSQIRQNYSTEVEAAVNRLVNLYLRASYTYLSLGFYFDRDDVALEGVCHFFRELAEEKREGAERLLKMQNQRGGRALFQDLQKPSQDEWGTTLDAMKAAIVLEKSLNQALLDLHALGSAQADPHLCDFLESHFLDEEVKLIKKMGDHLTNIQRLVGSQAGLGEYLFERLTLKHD
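10 uM apoferritin + 50% sat. 1-AMA, PBS; cpd 10 min RT; Ex380/Em535 endpoint; normalized to free probe vs complex; 4-param Hill fit; propofol titration as pos. ctrl.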
MBNL1-CUG inh: qHTS Assay for Inhibitors of MBNL1-poly(CUG) RNA binding. actives 0.036% (n = 280,000). Potency, µM (titrated, usually from 57.5 µM), most hits filed as inhibitors. Muscleblind-like protein 1 (Homo sapiens), Q9NR56. TR-FRET MBNL1-His/biotin-(CUG)12 binding, 665/545 ratio; active = well fitted inhibition curve with a large enough effect in the signal ratio, with a control signal flat, not every such curve was filed as active; inconclusive = small, poorly fitted or top-dose-only effect, or effect the other way, or a change in a side signal; inactive = no such curve, though single readings can be large or run the other way; the % refers to the signal ratio
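Compound titration spanned 92 nM–58 uM against the MBNL1-His/biotin-(CUG)12 complex. After 60 min at room temperature with 5 nM streptavidin-XL665 and 0.055 ng/ul terbium anti-His, ratiometric 665/545 nm emission (Ex 340 nm) normalized to controls.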
GLS inhibitor: qHTS for Inhibitors of Glutaminase (GLS). GLS enzymatic activity, qHTS titration. Potency, µM (titrated, usually from 45.5 µM), most hits filed as inhibitors. actives 0.21% (n = 410,000). Glutaminase kidney isoform, mitochondrial (Homo sapiens), O94925. AID 624170, 2012
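Human kidney-isoform GLS in 45 mM KH2PO4 pH 8.2, 0.02% Tween-20, with compound, started with 1mM L-Glutamine (added stock). Glutamate oxidase/HRP/Amplex red coupled fluorescence read at start and after 30 min at RT.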
BCR signal inh: qHTS Assay to Find Inhibitors of Chronic Active B-Cell Receptor Signaling. AID 493014, 2011. ABC-DLBCL IkBa-CBG/CBR reporter, luminescence ratio, 4 h. Potency, µM (doses to about 46.1 µM), usual class: inhibitors. actives 0.05% (n = 340,000); active = well fitted inhibition curve with a large enough effect in the signal ratio, with a control signal flat, not every such curve was filed as active; inconclusive = small, poorly fitted or top-dose-only effect, or effect the other way, or a change in a side signal; the % refers to the signal ratio
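Concentration-response series (up to 46 uM) were applied to TMD8 dual-reporter cells for 4 h at 37C with doxycycline. Green/red ratio, after filter-overlap correction, defined %Activity; red signal alone was normalised to basal cells and zero luminescence.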
B2AR arrestin: qHTS assay of beta-arrestin-biased ligands of beta2-adrenergic receptor; Beta-2 adrenergic receptor (Homo sapiens), P07550; beta-arrestin recruitment to beta2AR, cell-based reporter; Potency, µM (titrated, usually from 46.1 µM), hits mostly activators; actives 0.02% (n = 330,000); AID 492947, 2010; note: nearly all actives have a fitted effect of over 65% in size
Target sequence (P07550 whole entry, looked up): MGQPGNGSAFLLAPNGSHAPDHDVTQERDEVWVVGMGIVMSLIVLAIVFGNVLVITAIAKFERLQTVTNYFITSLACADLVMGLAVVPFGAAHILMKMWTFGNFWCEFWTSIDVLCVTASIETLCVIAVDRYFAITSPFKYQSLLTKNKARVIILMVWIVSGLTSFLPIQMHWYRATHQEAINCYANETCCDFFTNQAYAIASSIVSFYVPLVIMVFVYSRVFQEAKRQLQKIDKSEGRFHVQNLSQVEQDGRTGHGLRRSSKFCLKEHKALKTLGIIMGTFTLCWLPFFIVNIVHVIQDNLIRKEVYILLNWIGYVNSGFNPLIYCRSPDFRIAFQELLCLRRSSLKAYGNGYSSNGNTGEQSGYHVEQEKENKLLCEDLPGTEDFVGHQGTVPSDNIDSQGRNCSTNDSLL
Each line names hits and unclear results; the compound was inactive in the other large screens; ! = not confirmed by another sample. Unless noted, calls come from the whole dose curve; as a rule, active = well fitted curve in the direction sought with a large enough effect; inconclusive = small, poorly fitted or top-dose-only effect, or another doubt; inactive = no such curve, though single readings can be large; an effect the other way counts as inactive or inconclusive.

CCc1n[nH]c(=S)n1/N=C/c1c(C)nn(-c2ccccc2)c1Cl	none
CC(C)(C)C(=O)N1CCC2CC1c1cc(-c3ccc4c(c3)OCO4)ccc12 (stereo unspecified)	none (no result: Anesthetic bind, MBNL1-CUG inh, BCR signal inh, B2AR arrestin)
O=C(c1cc(-c2ccccc2)nc2ccccc12)N1CCN(c2ccccc2O)CC1	GLS inhibitor 7.1µM, BCR signal inh inconclusive
COc1ccc(Nc2cc(C(=O)NCCCN3CCN(c4ccccc4F)CC3)c3ccccc3n2)c(OC)c1	none (no result: MBNL1-CUG inh, BCR signal inh, B2AR arrestin)
Cc1ccc(-c2cc3nccc(-c4cc([N+](=O)[O-])ccc4O)n3n2)cc1	GLS inhibitor 8.9µM (no result: MBNL1-CUG inh, BCR signal inh, B2AR arrestin)
O=C(CNS(=O)(=O)c1ccc([N+](=O)[O-])cc1)N/N=C/c1ccc(O)cc1O	MBNL1-CUG inh inconclusive, GLS inhibitor 12.6µM
COc1ccc(OC)c(/C=C/c2ccc3cccc(O)c3n2)c1	BCR signal inh 11.2µM (no result: GLS inhibitor)
CC(C)(C)NC(=S)N1CCC2CC1c1cc(-c3ccc4c(c3)OCO4)ccc12 (stereo unspecified)	GLS inhibitor 16µM (no result: Anesthetic bind, MBNL1-CUG inh, BCR signal inh, B2AR arrestin)
CCOC(=O)c1cccc(NS(=O)(=O)c2ccc(-c3cnc(C4CC4)o3)cc2)c1	none (no result: MBNL1-CUG inh, BCR signal inh, B2AR arrestin)
O=C(CNS(=O)(=O)c1ccc([N+](=O)[O-])cc1)N/N=C\c1ccc(O)cc1	MBNL1-CUG inh inconclusive
Cn1c(=O)c2c(nc(N/N=C/c3ccncc3)n2Cc2ccccc2)n(C)c1=O	GLS inhibitor 13µM, BCR signal inh inconclusive (no result: MBNL1-CUG inh)
Cc1nc(SCC(=O)Nc2c(C)n(C)n(-c3ccccc3)c2=O)c(C#N)c(C)c1C	none (no result: Anesthetic bind, MBNL1-CUG inh)
COc1ccccc1Cn1c(=S)[nH]c2ccc(Br)cc2c1=O	BCR signal inh inconclusive
CCO[C@@H](Cc1ccc(OCCc2ccc(OS(C)(=O)=O)cc2)cc1)C(=O)O	none (no result: Anesthetic bind, MBNL1-CUG inh, BCR signal inh, B2AR arrestin)
O=C1NN(c2ccc(Cl)c(Cl)c2)C(=O)/C1=C/c1ccc(-c2ccccc2C(=O)O)o1	GLS inhibitor 13µM, BCR signal inh inconclusive
CC(C)(C)c1ccc(C(=O)COC(=O)CN2C(=O)NC3(CCCC3)C2=O)cc1	Anesthetic bind 25.1µM
Cn1c(=O)c2[nH]c(-c3ccccc3)c(O)c2n(C)c1=O	none
O=C(O)c1ccc(-c2ccc(/C=c3/sc4nc5ccccc5n4c3=O)o2)cc1Cl	GLS inhibitor 10µM, BCR signal inh inconclusive
COc1ccccc1N1C(=O)CC(N(O)c2ccccc2)C1=O (stereo unspecified)	GLS inhibitor 1.3µM, BCR signal inh inconclusive
CCOc1cc(/C=C2\C(=O)ON=C2c2ccccc2)cc(Br)c1O	MBNL1-CUG inh inconclusive, GLS inhibitor 8.9µM
O=C1NN(c2ccccc2)C(=O)/C1=C/c1ccc(-c2ccc(C(=O)O)cc2)o1	GLS inhibitor 11µM, BCR signal inh inconclusive
O=C1c2[nH]nc(-c3ccccc3O)c2C(c2cccc(Br)c2)N1Cc1ccncc1 (stereo unspecified)	none (no result: MBNL1-CUG inh, BCR signal inh, B2AR arrestin)
Cc1cccc(O)c1C	none (no result: Anesthetic bind, MBNL1-CUG inh)
COc1ccc(-n2c(-c3ccc(Cl)cc3Cl)n[nH]c2=S)c(OC)c1	GLS inhibitor 11µM
N#Cc1c(NC(=O)CSc2nnc(-c3ccco3)n2-c2ccccc2)sc2c1CCC2	Anesthetic bind inconclusive, BCR signal inh inconclusive
Cc1ccc(C)n1-c1ccc(N(C)C)cc1	Anesthetic bind inconclusive, GLS inhibitor 13µM
COc1cc(C(=O)NCc2nc3cccnc3n2Cc2ccc(C)cc2)cc(OC)c1OC	none (no result: MBNL1-CUG inh, BCR signal inh, B2AR arrestin)
O=C(Cc1ccc(-n2c(=O)c3ccccc3n(Cc3ccccc3Cl)c2=O)cc1)NCC1CCCO1 (stereo unspecified)	BCR signal inh 2.82µM (no result: MBNL1-CUG inh)
Cc1cccc(-n2c(=S)[nH]c3sc4c(c3c2=O)CCc2ccccc2-4)c1	GLS inhibitor 10µM
O=C(Cc1ccc(-n2c(=O)c3ccccc3n(Cc3ccccc3F)c2=O)cc1)NCC1CCCO1 (stereo unspecified)	BCR signal inh inconclusive (no result: MBNL1-CUG inh)
O=C(NCc1ccc2c(c1)OCO2)c1ccc(N2C(=O)C3CCCCC3C2=O)cc1 (stereo unspecified)	Anesthetic bind 8.9µM
O=C1CCCC2=C1Sc1ccccc1N2	MBNL1-CUG inh inconclusive, GLS inhibitor 13µM, BCR signal inh inconclusive
O=C1c2cccc3cccc(c23)C(=O)N1CCCc1n[nH]c(=S)n1-c1ccccc1	MBNL1-CUG inh inconclusive, GLS inhibitor 3.98µM
O=C(O)CC(=O)Nc1cc(Cl)ccc1O	none
Cc1ccc(C(=O)c2cc(O)c(O)c([N+](=O)[O-])c2)cc1	none (no result: Anesthetic bind, MBNL1-CUG inh, BCR signal inh, B2AR arrestin)
Cc1cc(C)c2nc3sc(=Cc4ccc(-c5ccccc5C(=O)O)o4)c(=O)n3c2c1	GLS inhibitor 13µM (no result: Anesthetic bind, MBNL1-CUG inh, BCR signal inh, B2AR arrestin)
CCCOc1ccccc1N1C(=O)CC(N(O)c2ccccc2)C1=O (stereo unspecified)	GLS inhibitor 1.1µM
C=CCNC(=S)NNC(=O)COc1cccc(Cl)c1	Anesthetic bind inconclusive, BCR signal inh 18µM
Cn1c(=O)c2[nH]c(-c3ccccc3Cl)c(O)c2n(C)c1=O	GLS inhibitor 22µM, BCR signal inh inconclusive
O=C(CC1SC(=O)N(c2ccccc2)C1=O)Nc1ccc(Br)cc1 (stereo unspecified)	GLS inhibitor inconclusive, BCR signal inh inconclusive
Cc1ccccc1Cn1c(=O)c2c(nc3n2CCCN3Cc2ccccc2)n(C)c1=O	GLS inhibitor 11.2µM (no result: Anesthetic bind, MBNL1-CUG inh, BCR signal inh, B2AR arrestin)
C=CCNC(=S)N/N=C/c1ccc(C(C)(C)C)cc1	BCR signal inh 11.2µM, B2AR arrestin inconclusive
Cc1nc(NCCc2ccc(O)cc2)c2nnn(Cc3ccccc3)c2n1	Anesthetic bind 16µM, BCR signal inh inconclusive
O=C(CCN1C(=O)c2ccccc2Sc2ncccc21)Nc1ccc(F)cc1	none (no result: MBNL1-CUG inh, BCR signal inh, B2AR arrestin)
CC1Cc2cc(S(=O)(=O)NCc3ccc(N(C)C)cc3)ccc2N1C(=O)C1CCC1 (stereo unspecified)	none (no result: MBNL1-CUG inh, BCR signal inh, B2AR arrestin)
COc1ccc(/C=N/Nc2cc(C)nc(N)n2)cc1	MBNL1-CUG inh inconclusive
COCCN(C(=O)COC(=O)c1cc2c(s1)CCC2)c1c(N)n(Cc2ccccc2)c(=O)[nH]c1=O	GLS inhibitor 10µM (no result: Anesthetic bind, MBNL1-CUG inh)
